# Measured values as given in article PMC7862700, “An all-to-all approach to the identification of sequence-specific readers for epigenetic DNA modifications on cytosine”.
# Columns and labels:
# Assay in all cases: DAPPL (digital affinity profiling via proximity ligation, sequencing); 10 mM Tris-HCl pH 7.5, 50 mM NaCl, 1 mM DTT, 4% glycerol, room temperature, 30 min; GST-TFs on glutathione beads, 16-mer random dsDNA library, 0.1% formaldehyde crosslink after washing; high values mean tight binding
# [1] = molecular target: T1, FLI1 (Homo sapiens, UniProt Q01543 1-452); conditions: protein: recombinant; tags: N-terminal GST; dsDNA, one strand shown
# T1 sequence: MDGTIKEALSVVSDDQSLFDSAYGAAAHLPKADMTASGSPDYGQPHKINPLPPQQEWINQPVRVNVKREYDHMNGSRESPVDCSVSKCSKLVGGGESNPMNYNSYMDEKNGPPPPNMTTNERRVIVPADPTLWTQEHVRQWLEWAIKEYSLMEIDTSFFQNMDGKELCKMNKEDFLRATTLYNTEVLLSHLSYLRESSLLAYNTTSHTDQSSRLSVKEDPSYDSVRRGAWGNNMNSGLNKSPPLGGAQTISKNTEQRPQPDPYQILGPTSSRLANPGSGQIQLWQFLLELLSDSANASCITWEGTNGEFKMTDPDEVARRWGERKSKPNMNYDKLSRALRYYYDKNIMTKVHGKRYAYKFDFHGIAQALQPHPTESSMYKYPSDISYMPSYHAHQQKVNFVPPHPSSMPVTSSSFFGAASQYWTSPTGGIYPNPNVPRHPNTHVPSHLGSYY
# How it was run: (§1)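 The binding signal reported is, for every hexamer, its read frequency for a factor over its read frequency for the tag-only sample. Reads came from pools of yeast-expressed, GST-fused human transcription factors on glutathione beads, barcoded with DNA and mixed with that sample, which were incubated with 200 nmole of a random double-stranded 16-mer DNA library in Tris/NaCl/DTT/glycerol buffer at room temperature for 30 min. After washing, the pools were crosslinked with 0.1% formaldehyde, proximity-ligated with BsaI/T4 ligase for 1 h at 37 °C, PCR-amplified and sequenced on an Illumina NextSeq500.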
# [2] = molecular target: T2, ELK1 (Homo sapiens, UniProt P19419 1-428); conditions: protein: recombinant; tags: N-terminal GST; dsDNA, one strand shown
# T2 sequence: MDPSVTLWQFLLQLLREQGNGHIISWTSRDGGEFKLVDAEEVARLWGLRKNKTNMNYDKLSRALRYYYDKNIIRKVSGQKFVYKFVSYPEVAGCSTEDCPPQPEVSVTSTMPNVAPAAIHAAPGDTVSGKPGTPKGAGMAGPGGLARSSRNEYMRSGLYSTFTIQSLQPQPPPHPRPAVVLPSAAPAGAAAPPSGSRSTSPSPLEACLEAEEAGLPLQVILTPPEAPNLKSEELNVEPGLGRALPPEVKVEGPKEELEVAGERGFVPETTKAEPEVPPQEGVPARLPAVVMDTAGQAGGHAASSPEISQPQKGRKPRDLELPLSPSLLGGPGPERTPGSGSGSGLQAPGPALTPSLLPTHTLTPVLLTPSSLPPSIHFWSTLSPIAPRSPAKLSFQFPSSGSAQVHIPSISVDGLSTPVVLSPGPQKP
# How it was run: as §1
# [3] = molecular target: T3, GABPA (Homo sapiens, UniProt Q06546 1-454); conditions: protein: recombinant; tags: N-terminal GST; dsDNA, one strand shown
# T3 sequence: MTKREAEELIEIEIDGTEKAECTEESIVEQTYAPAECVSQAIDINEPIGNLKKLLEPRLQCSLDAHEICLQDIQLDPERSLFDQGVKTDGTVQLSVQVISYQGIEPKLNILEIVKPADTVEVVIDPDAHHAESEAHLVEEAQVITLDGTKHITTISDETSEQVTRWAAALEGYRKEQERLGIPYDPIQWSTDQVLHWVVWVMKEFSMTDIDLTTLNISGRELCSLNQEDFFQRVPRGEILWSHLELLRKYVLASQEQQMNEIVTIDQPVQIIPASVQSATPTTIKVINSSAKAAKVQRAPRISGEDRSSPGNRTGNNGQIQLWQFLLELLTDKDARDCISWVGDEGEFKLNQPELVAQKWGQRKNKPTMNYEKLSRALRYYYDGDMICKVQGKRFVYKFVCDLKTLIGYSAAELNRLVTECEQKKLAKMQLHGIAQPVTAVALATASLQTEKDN
# How it was run: as §1
# [4] = molecular target: T4, ERG (Homo sapiens, UniProt P11308 1-479); conditions: protein: recombinant; tags: N-terminal GST; dsDNA, one strand shown
# T4 sequence: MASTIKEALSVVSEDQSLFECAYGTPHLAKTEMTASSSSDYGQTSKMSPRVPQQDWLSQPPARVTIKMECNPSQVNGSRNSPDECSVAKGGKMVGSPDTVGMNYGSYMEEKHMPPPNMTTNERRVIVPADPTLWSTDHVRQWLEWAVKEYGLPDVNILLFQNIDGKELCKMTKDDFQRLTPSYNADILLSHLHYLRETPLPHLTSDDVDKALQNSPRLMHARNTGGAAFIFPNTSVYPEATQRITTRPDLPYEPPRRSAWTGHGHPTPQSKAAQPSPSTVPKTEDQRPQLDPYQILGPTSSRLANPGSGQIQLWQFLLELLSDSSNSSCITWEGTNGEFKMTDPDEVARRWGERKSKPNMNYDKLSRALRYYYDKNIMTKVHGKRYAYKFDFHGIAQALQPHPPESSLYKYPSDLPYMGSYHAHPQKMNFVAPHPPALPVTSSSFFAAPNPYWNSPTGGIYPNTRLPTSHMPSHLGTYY
# How it was run: as §1
# [5] = molecular target: ELF1 (Homo sapiens, UniProt P32519 1-619); conditions: protein: recombinant; tags: N-terminal GST; dsDNA, one strand shown
# How it was run: as §1
# [6] = molecular target: T5, EHF (Homo sapiens, UniProt Q9NZC4 1-300); conditions: protein: recombinant; tags: N-terminal GST; dsDNA, one strand shown
# T5 sequence: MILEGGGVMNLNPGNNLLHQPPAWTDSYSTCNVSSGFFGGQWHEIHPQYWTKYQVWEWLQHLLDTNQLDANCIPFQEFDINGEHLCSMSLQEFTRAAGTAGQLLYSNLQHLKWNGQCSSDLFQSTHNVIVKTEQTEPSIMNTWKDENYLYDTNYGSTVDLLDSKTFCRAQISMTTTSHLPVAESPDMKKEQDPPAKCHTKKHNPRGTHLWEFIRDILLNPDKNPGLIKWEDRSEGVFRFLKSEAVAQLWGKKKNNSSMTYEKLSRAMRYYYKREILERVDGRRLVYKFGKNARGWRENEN
# How it was run: as §1
# [7] = molecular target: SPI1 (Homo sapiens, UniProt P17947 1-270); conditions: protein: recombinant; tags: N-terminal GST; dsDNA, one strand shown
# How it was run: as §1
# [8] = molecular target: SPIB (Homo sapiens, UniProt Q01892 1-262); conditions: protein: recombinant; tags: N-terminal GST; dsDNA, one strand shown
# How it was run: as §1
# [9] = molecular target: T6, ELK3 (Homo sapiens, UniProt P41970 1-407); conditions: protein: recombinant; tags: N-terminal GST; dsDNA, one strand shown
# T6 sequence: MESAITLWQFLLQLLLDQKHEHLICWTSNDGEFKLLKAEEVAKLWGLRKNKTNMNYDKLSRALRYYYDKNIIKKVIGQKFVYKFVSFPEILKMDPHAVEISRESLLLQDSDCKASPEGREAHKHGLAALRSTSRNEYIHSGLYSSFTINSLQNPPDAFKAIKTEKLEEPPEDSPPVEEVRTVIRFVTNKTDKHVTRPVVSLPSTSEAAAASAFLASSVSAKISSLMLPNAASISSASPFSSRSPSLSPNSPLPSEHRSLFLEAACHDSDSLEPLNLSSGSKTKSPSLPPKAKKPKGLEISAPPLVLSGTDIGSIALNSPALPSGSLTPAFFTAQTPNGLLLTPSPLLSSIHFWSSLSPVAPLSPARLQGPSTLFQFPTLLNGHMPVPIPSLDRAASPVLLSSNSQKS
# How it was run: as §1
# [10] = molecular target: T7, FEV (Homo sapiens, UniProt Q99581 1-238); conditions: protein: recombinant; tags: N-terminal GST; dsDNA, one strand shown
# T7 sequence: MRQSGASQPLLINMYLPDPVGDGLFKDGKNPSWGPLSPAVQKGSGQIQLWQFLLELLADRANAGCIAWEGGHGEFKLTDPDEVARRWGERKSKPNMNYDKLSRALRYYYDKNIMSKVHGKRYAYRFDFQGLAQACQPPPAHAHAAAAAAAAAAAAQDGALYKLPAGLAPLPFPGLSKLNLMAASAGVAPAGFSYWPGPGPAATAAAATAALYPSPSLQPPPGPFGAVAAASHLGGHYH
# How it was run: as §1
# [11] = molecular target: ETV5 (Homo sapiens, UniProt P41161 1-510); conditions: protein: recombinant; tags: N-terminal GST; dsDNA, one strand shown
# How it was run: as §1
# [12] = molecular target: HSF1 (Homo sapiens, UniProt Q00613 1-529); conditions: protein: recombinant; tags: N-terminal GST; chain copies: 3; dsDNA, one strand shown
# How it was run: as §1
# [13] = molecular target: T8, SPIC (Homo sapiens, UniProt Q8N5J4 1-248); conditions: protein: recombinant; tags: N-terminal GST; dsDNA, one strand shown
# T8 sequence: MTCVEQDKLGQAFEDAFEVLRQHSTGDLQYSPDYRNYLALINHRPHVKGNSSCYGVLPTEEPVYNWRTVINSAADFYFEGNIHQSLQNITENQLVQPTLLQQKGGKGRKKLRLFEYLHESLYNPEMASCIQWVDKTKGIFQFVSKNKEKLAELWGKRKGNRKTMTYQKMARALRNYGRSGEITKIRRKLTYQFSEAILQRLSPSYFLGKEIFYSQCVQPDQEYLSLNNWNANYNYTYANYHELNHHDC
# How it was run: as §1
# [14] = molecular target: ELF4 (Homo sapiens, UniProt Q99607 1-663); conditions: protein: recombinant; tags: N-terminal GST; dsDNA, one strand shown
# How it was run: as §1
# [15] = molecular target: T9, ELK4 (Homo sapiens, UniProt P28324-2 1-405); conditions: protein: recombinant; tags: N-terminal GST; dsDNA, one strand shown
# T9 sequence: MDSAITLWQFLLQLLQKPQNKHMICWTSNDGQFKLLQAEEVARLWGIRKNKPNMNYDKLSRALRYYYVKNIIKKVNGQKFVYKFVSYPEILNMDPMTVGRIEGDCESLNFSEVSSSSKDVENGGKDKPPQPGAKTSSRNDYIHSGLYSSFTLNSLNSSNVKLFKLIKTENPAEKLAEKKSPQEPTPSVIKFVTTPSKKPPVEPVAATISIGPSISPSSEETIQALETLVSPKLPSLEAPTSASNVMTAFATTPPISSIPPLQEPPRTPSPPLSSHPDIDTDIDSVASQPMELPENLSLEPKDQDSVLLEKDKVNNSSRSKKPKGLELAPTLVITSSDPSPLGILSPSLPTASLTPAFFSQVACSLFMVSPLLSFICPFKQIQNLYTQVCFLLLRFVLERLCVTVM
# How it was run: as §1
# [16] = molecular target: T10, ETV2 (Homo sapiens, UniProt O00321 1-342); conditions: protein: recombinant; tags: N-terminal GST; dsDNA, one strand shown
# T10 sequence: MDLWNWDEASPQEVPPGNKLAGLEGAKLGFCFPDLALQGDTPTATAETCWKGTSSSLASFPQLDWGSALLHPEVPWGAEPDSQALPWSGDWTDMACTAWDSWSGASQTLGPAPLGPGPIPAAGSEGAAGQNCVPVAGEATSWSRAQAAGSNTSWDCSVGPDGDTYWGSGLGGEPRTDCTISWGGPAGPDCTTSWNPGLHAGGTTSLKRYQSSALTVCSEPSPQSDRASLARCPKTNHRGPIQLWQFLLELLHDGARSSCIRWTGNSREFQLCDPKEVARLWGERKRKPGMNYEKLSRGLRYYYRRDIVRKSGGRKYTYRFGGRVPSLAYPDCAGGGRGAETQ
# How it was run: as §1
# [17] = molecular target: T11, ELF3 (Homo sapiens, UniProt P78545 1-371); conditions: protein: recombinant; tags: N-terminal GST; dsDNA, one strand shown
# T11 sequence: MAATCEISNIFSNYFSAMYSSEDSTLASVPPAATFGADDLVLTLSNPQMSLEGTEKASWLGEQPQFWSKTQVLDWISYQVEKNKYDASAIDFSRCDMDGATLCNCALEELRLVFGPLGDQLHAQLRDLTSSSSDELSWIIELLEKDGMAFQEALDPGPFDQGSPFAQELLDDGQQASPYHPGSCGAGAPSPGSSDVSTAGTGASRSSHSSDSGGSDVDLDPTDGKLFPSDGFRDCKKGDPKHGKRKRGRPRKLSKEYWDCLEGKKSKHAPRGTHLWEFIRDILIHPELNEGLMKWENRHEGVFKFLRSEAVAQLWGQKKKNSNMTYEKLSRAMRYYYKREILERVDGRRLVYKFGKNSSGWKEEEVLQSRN
# How it was run: as §1
# [18] = molecular target: CRX (Homo sapiens, UniProt O43186 1-299); conditions: protein: recombinant; tags: N-terminal GST; dsDNA, one strand shown
# How it was run: as §1
# [19] = molecular target: ETV1 (Homo sapiens, UniProt P50549 1-477); conditions: protein: recombinant; tags: N-terminal GST; dsDNA, one strand shown
# How it was run: as §1
# Chain of ETV5 (P41161 whole entry): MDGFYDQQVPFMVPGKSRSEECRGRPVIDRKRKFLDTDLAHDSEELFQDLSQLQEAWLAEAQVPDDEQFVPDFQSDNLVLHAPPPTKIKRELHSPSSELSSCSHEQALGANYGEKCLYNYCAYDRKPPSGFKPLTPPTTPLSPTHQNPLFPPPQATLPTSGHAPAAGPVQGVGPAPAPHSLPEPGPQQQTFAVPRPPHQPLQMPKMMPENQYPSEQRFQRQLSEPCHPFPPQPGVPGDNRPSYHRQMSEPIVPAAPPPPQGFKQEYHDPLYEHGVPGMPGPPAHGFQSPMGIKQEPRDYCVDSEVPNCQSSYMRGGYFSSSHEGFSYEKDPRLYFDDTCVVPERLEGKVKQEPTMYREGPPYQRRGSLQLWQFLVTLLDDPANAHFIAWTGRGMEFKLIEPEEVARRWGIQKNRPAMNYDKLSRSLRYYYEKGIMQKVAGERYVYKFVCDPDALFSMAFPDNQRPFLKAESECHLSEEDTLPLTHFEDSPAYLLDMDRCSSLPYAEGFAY
# Chain of ETV1 (P50549 whole entry): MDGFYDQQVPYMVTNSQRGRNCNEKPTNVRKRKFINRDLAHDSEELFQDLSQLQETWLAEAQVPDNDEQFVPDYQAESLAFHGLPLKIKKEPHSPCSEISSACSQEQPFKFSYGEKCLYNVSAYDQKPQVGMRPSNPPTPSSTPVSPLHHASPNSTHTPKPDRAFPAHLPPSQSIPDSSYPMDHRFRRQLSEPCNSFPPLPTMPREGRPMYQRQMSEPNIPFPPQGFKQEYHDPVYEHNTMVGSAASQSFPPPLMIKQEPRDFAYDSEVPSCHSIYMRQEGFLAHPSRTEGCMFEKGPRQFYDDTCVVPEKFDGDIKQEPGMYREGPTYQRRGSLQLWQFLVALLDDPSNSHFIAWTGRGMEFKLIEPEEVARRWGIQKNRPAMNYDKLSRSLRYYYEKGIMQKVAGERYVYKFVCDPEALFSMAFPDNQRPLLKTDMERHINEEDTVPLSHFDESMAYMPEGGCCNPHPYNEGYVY
# Chain of SPIB (Q01892 whole entry): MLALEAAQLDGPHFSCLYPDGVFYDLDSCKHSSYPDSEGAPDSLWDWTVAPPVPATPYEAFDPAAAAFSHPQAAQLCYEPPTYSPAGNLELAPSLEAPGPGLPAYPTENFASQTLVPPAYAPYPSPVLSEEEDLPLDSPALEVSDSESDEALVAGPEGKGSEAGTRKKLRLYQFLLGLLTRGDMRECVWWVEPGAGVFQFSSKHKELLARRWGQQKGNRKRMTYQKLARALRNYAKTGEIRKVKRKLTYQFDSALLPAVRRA
# Chain of HSF1 (Q00613 whole entry): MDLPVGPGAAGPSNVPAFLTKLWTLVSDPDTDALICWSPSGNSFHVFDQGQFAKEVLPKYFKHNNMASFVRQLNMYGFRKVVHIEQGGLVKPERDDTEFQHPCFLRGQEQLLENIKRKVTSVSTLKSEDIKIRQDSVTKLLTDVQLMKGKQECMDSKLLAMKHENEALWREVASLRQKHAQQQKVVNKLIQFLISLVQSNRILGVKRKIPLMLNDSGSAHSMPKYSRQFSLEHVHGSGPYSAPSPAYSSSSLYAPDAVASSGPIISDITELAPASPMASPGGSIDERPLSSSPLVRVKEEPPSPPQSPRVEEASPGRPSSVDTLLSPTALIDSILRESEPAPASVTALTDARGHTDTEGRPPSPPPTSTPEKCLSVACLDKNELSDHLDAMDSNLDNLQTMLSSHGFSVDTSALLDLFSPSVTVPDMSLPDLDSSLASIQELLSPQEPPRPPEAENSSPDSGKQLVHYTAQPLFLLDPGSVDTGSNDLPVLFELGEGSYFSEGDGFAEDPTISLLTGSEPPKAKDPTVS
# Chain of ELF4 (Q99607 whole entry): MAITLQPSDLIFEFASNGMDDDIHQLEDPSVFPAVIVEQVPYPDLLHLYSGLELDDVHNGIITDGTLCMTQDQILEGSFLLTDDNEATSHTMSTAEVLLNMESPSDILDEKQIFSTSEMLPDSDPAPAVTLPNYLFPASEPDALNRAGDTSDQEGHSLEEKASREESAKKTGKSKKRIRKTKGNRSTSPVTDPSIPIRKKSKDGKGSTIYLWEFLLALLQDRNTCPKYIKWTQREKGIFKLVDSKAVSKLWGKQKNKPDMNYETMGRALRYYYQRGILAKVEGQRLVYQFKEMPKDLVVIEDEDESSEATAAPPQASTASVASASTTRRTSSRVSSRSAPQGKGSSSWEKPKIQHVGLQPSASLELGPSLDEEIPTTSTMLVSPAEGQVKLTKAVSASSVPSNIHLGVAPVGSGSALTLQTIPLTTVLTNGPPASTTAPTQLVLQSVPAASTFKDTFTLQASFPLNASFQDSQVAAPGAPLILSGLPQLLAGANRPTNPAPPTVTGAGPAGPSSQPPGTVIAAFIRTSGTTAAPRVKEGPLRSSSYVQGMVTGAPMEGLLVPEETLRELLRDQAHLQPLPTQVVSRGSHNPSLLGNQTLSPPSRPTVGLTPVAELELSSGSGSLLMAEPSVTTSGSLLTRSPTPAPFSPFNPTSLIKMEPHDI
# Chain of CRX (O43186 whole entry): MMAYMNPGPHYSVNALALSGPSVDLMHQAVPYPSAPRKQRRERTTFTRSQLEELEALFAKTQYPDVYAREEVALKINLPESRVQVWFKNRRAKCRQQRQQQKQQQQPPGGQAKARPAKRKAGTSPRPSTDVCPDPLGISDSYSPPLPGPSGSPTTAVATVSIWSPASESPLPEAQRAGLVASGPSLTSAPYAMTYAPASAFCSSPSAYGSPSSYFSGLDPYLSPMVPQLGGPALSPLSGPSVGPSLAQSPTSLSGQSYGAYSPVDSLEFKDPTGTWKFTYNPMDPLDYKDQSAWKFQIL
# Chain of ELF1 (P32519 whole entry): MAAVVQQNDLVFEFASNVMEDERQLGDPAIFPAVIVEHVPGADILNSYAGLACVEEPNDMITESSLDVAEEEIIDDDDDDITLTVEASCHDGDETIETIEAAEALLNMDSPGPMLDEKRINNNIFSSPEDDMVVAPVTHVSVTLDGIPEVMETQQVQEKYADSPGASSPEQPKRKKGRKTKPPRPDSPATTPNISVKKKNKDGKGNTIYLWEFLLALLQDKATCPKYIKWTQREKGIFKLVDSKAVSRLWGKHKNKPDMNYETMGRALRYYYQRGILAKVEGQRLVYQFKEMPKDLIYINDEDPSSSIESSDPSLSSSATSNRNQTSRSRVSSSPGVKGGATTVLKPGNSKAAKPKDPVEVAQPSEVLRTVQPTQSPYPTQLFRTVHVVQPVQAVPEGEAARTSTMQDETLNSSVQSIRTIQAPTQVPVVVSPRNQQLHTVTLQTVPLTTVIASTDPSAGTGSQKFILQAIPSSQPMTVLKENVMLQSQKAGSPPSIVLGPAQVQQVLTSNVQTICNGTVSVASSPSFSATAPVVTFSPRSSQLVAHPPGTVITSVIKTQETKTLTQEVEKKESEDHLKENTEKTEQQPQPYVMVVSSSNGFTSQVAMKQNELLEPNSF
sequence,measurement,setting,value
CCTTGG,binding signal,[1],"1.28 fold enrichment (6-mer frequency, TF over GST control)"
same,binding signal,[2],"1.41 fold enrichment (6-mer frequency, TF over GST control)"
same,binding signal,[3],"1.34 fold enrichment (6-mer frequency, TF over GST control)"
same,binding signal,[4],"1.28 fold enrichment (6-mer frequency, TF over GST control)"
same,binding signal,[5],"1.28 fold enrichment (6-mer frequency, TF over GST control)"
same,binding signal,[6],"1.37 fold enrichment (6-mer frequency, TF over GST control)"
same,binding signal,[7],"1.24 fold enrichment (6-mer frequency, TF over GST control)"
same,binding signal,[8],"1.32 fold enrichment (6-mer frequency, TF over GST control)"
same,binding signal,[9],"1.4 fold enrichment (6-mer frequency, TF over GST control)"
same,binding signal,[10],"1.17 fold enrichment (6-mer frequency, TF over GST control)"
same,binding signal,[11],"1.21 fold enrichment (6-mer frequency, TF over GST control)"
same,binding signal,[12],"1.1 fold enrichment (6-mer frequency, TF over GST control)"
same,binding signal,[13],"1.23 fold enrichment (6-mer frequency, TF over GST control)"
same,binding signal,[14],"1.27 fold enrichment (6-mer frequency, TF over GST control)"
same,binding signal,[15],"1.37 fold enrichment (6-mer frequency, TF over GST control)"
same,binding signal,[16],"1.28 fold enrichment (6-mer frequency, TF over GST control)"
same,binding signal,[17],"1.22 fold enrichment (6-mer frequency, TF over GST control)"
same,binding signal,[18],"1.09 fold enrichment (6-mer frequency, TF over GST control)"
same,binding signal,[19],"1.35 fold enrichment (6-mer frequency, TF over GST control)"
